This passage reports outcome and AC50 results from PubChem BioAssay (EPA / NIEHS).

Molecules are shown by their SMILES. Inconclusive results are not listed. Calls of active or inactive are those of the source. How the source made its calls, unless noted: active means hit-call score of the fitted dose curve at least 0.9, where 1 is the maximum; inactive means score below 0.9.

Read-out in test [1]: Pyruvate Dehydrogenase Kinase 4 (PDK4), PDK4 (gene 5166)
The test can be described thus: LTEA_HepaRG_PDK4: Life Technologies and Expression Analysis (LTEA) Assay for Pyruvate Dehydrogenase Kinase 4 (PDK4) using HepaRG (AID 2283525). Particulars: mRNA level, 48 h; actives raise or lower the signal. The gist of the method:
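Readout is qRT-PCR of PDK4 transcript, normalized to three housekeeping genes, with bidirectional fitting against 0.5% DMSO vehicle. Differentiated HepaRG cells were treated 48 h in serum-free induction medium, duplicate wells, eight-point half-log series topping at 100 uM.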

Read-out in test [2]: NAD(P)H dehydrogenase [quinone] 1 (NQO1), NQO1 (gene 1728)
The test can be described thus: LTEA_HepaRG_NQO1: Life Technologies and Expression Analysis (LTEA) Assay for NAD(P)H dehydrogenase [quinone] 1 (NQO1) using HepaRG (AID 2283526). The conditions noted are these: mRNA level, 48 h; actives raise or lower the signal. The gist of the method: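 Transcript induction or suppression is quantified by qRT-PCR in human HepaRG liver cells dosed for 48 hours. Eight half-log concentrations topping at 100 uM are used, with 0.5% DMSO as vehicle and baseline.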

Read-out in test [3]: succinate dehydrogenase complex iron sulfur subunit B (SDHB), SDHB (gene 6390)
The test can be described thus: LTEA_HepaRG_SDHB: Life Technologies and Expression Analysis (LTEA) Assay for succinate dehydrogenase complex iron sulfur subunit B (SDHB) using HepaRG (AID 2283528). Particulars: mRNA level, 48 h; actives raise or lower the signal. The gist of the method: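 Readout is SDHB transcript level by qRT-PCR, normalised to three housekeeping genes and fitted bidirectionally against 0.5% DMSO vehicle. Human HepaRG cells were treated for 48 h at up to 100 uM.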

Read-out in test [4]: Signal transducer and activator of transcription 3 (Homo sapiens) (UniProt P40763)
The test is described as follows: LTEA_HepaRG_STAT3: Life Technologies and Expression Analysis (LTEA) Assay for Signal transducer and activator of transcription (STAT3) using HepaRG (AID 2283529). Particulars: mRNA level, 48 h; actives raise or lower the signal. The gist of the method:
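STAT3 transcript quantified by qRT-PCR against three housekeeping genes (ACTB, GAPDH, POLR2A), fitted both directions relative to DMSO. HepaRG cultures exposed 48 h to eight half-log concentrations, top 100 uM, 0.5% DMSO, serum-free induction medium.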

Read-out in test [5]: solute carrier (SLCO1B1), SLCO1B1 (gene 10599)
The test can be described thus: LTEA_HepaRG_SLCO1B1: Life Technologies and Expression Analysis (LTEA) Assay for solute carrier (SLCO1B1) using HepaRG (AID 2283530). The conditions noted are these: mRNA level, 48 h; actives raise or lower the signal. The gist of the method:
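Human HepaRG cultures treated for 48 h with an eight-concentration half-log series topping at 100 uM; SLCO1B1 measured by qRT-PCR and fitted bidirectionally relative to DMSO.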

Read-out in test [6]: sulfotransferase 2A1 (SULT2A1), SULT2A1 (gene 6822)
The test can be described thus: LTEA_HepaRG_SULT2A1: Life Technologies and Expression Analysis (LTEA) Assay for sulfotransferase 2A1 (SULT2A1) using HepaRG (AID 2283531). Particulars: mRNA level, 48 h; actives raise or lower the signal. The method in brief: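 Gene-expression endpoint in a human liver cell line: SULT2A1 mRNA change after 48 h chemical treatment, curves fitted in both directions relative to 0.5% DMSO vehicle. Concentrations spanned eight half-log steps from 100 uM.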

Read-out in test [7]: Transforming Growth Factor (TGFA), TGFA (gene 7039)
The test is described as follows: LTEA_HepaRG_TGFA: Life Technologies and Expression Analysis (LTEA) Assay for Transforming Growth Factor (TGFA) using HepaRG (AID 2283532). Particulars: mRNA level, 48 h; actives raise or lower the signal. The method in brief:
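TGFA transcript quantified by qRT-PCR (Fluidigm arrays) against three housekeeping genes, after 48 hours chemical treatment of HepaRG cells. Top concentration 100 uM with half-log dilutions, 8 points, duplicates, 0.5% DMSO.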

Read-out in test [8]: Transforming Growth Factor (TGFB1), TGFB1 (gene 7040)
The test is described as follows: LTEA_HepaRG_TGFB1: Life Technologies and Expression Analysis (LTEA) Assay for Transforming Growth Factor (TGFB1) Transporter using HepaRG (AID 2283533). The conditions noted are these: mRNA level, 48 h; actives raise or lower the signal. The method in brief: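 Eight-point concentration-response (max 100 uM, half-log) in HepaRG under serum-free induction conditions, 48 h. TGFB1 mRNA by qRT-PCR, housekeeping-normalized.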

Read-out in another test: TIMP1, TIMP1 (gene 7076)
The test is described as follows: LTEA_HepaRG_TIMP1: Life Technologies and Expression Analysis (LTEA) Assay for TIMP1 using HepaRG (AID 2283534).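 On outcome: TaqMan qRT-PCR signal normalized to ACTB GAPDH and POLR2A housekeeping genes.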 Particulars: mRNA level, 48 h; actives raise or lower the signal. The method in brief: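 TIMP1 induction or repression in HepaRG cells after 48 h chemical exposure (eight concentrations, highest 100 uM), assessed by normalized qRT-PCR with bidirectional fitting to DMSO controls.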

Read-out in test [9]: Tumor necrosis factor receptor 1 (TNFRSF1A), TNFRSF1A (gene 7132)
The test can be described thus: LTEA_HepaRG_TNFRSF1A: Life Technologies and Expression Analysis (LTEA) Assay for Tumor necrosis factor receptor 1 (TNFRSF1A) using HepaRG (AID 2283535). Particulars: mRNA level, 48 h; actives raise or lower the signal. The method in brief:
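Assay uses 48 h chemical treatment of differentiated HepaRG monolayers, tested in duplicate at eight concentrations from 100 uM downward in 0.5% DMSO. mRNA is normalized to ACTB, GAPDH and POLR2A, with induction or suppression fitted relative to vehicle.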

Read-out in test [10]: Thyroid Hormone Responsive (THRSP), THRSP (gene 7069)
The test is described as follows: LTEA_HepaRG_THRSP: Life Technologies and Expression Analysis (LTEA) Assay for Thyroid Hormone Responsive (THRSP) using HepaRG (AID 2283536). The conditions noted are these: mRNA level, 48 h; actives raise or lower the signal. The gist of the method: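 THRSP transcript quantified by Fluidigm qRT-PCR against three housekeeping genes after 48 h chemical exposure of HepaRG cells in serum-free induction medium; eight-point half-log series, top 100 uM, 0.5% DMSO vehicle, duplicate wells.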

Read-out in test [11]: Cellular tumor antigen p53 (Homo sapiens) (UniProt P04637)
The test can be described thus: LTEA_HepaRG_TP53: Life Technologies and Expression Analysis (LTEA) Assay for Tumor Protein P53 (TP53) using HepaRG (AID 2283537). Particulars: mRNA level, 48 h; actives raise or lower the signal. The gist of the method: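 Read-out is TP53 transcript level by microfluidic qRT-PCR, normalised to three housekeeping genes and fitted bidirectionally against DMSO. Human HepaRG cells received compounds for 48 h, highest concentration 100 uM.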

Read-out in test [12]: UDP glucuronosyltransferase (UGT1A1), UGT1A1 (gene 54658)
The test can be described thus: LTEA_HepaRG_UGT1A1: Life Technologies and Expression Analysis (LTEA) Assay for UDP glucuronosyltransferase (UGT1A1) using HepaRG (AID 2283538). Particulars: mRNA level, 48 h; actives raise or lower the signal. The method in brief: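 Cells are plated, cultured 48 h, switched to serum-free induction medium, then dosed 48 h at eight concentrations (max 100 uM, 0.5% DMSO). RNA is isolated and UGT1A1 expression measured by qRT-PCR; changes versus DMSO are fitted in both directions.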

Read-out in test [13]: UDP glucuronosyltransferase (UGT1A6), UGT1A6 (gene 54578)
The test is described as follows: LTEA_HepaRG_UGT1A6: Life Technologies and Expression Analysis (LTEA) Assay for UDP glucuronosyltransferase (UGT1A6) using HepaRG (AID 2283539). The conditions noted are these: mRNA level, 48 h; actives raise or lower the signal. The gist of the method:
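Measures mRNA change in HepaRG hepatic cells exposed 48 h to chemicals (eight-point, maximum 100 uM, 0.5% DMSO vehicle) in serum-free induction medium. Expression normalized to endogenous controls; DMSO served as negative control and baseline.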

Read-out in test [14]: X-box binding protein 1 (XBP1), XBP1 (gene 7494)
The test can be described thus: LTEA_HepaRG_XBP1: Life Technologies and Expression Analysis (LTEA) Assay for X-box binding protein 1 (XBP1) using HepaRG (AID 2283540). Particulars: mRNA level, 48 h; actives raise or lower the signal. The method in brief:
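Eight concentrations (half-log, highest 100 uM, 0.5% DMSO) tested in duplicate on HepaRG cells over 48 h in serum-free induction medium; qRT-PCR of XBP1 normalised to ACTB, GAPDH, POLR2A.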

Test [15] can be described thus: LTEA_HepaRG_LDH_cytotoxicity: Cytotoxicity Assessment in the Life Technologies and Expression Analysis (LTEA) Assay (AID 2283563; active means hit-call score of the fitted dose curve at least 0.9, where 1 is the maximum;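 on AC50: LDH activity released into spent culture medium as a marker of cell death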). The gist of the method: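 Spent-medium LDH after 48 h chemical exposure of HepaRG cells in serum-free induction medium; eight concentrations, half-log dilutions from 100 uM, duplicate wells, fitted upward relative to 0.5% DMSO.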
Test [16] is described as follows: TOX21_p53_BLA_p2_viability: Viability Assessment in the Tox21 HCT-116 p53 Agonism Beta-lactamase Assay, Phase 2 (AID 2283591; active means hit-call score of the fitted dose curve at least 0.9, where 1 is the maximum;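 further: compound exposure lasted 16 h at 37 °C; actives lower the ATP signal meaning cytotoxicity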). The gist of the method: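 Cytotoxicity readout: CellTiter-Glo ATP luminescence, 30 min at room temperature, after the beta-lactamase read. Cells were HCT116 exposed 16 h at 37C to compounds pin-transferred at 217-fold dilution from DMSO stocks.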

For test [17], the target named is Cellular tumor antigen p53 (Homo sapiens) (UniProt P04637). The test is described as follows: TOX21_p53_BLA_p2_ratio: Tox21 HCT-116 p53 Agonism Beta-lactamase Assay, Ratio, Phase 2 (AID 2283592; active means hit-call score of the fitted dose curve at least 0.9, where 1 is the maximum). The gist of the method:
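DMSO-normalized, positive-direction endpoint derived from the 460 nm/530 nm FRET ratio in HCT116 p53 beta-lactamase reporter cells exposed 16 h at 37C and loaded with CCF4-AM for 2 h.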

A short description of test [18]: ATG_XTT_Cytotoxicity: Cytotoxicity Assessment in the Attagene TRANS-FACTORIAL HepG2 Assay (AID 2283584; active means hit-call score of the fitted dose curve at least 0.9, where 1 is the maximum). The method in brief:
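24 h chemical exposure of reporter-transfected HepG2; XTT signal loss vs DMSO indicates cytotoxicity.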

Sequence of Cellular tumor antigen p53 (Homo sapiens) (P04637 whole entry, looked up): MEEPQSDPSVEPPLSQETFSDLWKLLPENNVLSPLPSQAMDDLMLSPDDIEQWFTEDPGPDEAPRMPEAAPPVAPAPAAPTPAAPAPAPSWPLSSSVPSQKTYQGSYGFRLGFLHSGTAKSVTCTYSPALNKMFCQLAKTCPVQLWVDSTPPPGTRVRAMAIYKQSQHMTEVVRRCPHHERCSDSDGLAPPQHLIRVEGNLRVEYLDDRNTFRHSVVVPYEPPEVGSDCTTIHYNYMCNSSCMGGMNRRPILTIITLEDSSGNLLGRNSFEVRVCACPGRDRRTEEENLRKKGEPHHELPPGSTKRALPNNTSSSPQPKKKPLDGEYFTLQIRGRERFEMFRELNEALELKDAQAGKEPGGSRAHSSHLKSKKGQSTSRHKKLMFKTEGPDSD
Sequence of Signal transducer and activator of transcription 3 (Homo sapiens) (P40763 whole entry, looked up): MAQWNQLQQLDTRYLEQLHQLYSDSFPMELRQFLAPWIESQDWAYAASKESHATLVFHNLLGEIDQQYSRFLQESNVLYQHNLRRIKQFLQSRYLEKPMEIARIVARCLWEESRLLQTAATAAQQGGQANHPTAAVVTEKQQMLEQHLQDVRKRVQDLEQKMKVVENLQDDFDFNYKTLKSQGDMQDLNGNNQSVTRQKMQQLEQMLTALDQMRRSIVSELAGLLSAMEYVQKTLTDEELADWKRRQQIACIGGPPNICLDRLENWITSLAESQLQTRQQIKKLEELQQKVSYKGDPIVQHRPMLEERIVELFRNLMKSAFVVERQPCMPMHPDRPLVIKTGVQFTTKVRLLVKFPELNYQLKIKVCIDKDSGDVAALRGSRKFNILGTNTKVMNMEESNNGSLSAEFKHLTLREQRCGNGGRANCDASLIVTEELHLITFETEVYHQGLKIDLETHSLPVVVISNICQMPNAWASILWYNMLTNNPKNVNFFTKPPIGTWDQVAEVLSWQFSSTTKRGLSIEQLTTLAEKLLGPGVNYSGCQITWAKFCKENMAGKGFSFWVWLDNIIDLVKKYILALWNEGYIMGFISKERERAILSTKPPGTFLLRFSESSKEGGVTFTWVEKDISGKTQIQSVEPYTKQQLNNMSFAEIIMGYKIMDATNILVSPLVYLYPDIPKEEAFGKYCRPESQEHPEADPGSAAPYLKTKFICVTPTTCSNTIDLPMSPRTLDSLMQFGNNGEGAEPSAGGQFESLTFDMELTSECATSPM

Consider `CCCOc1sc(C(=O)N2CCC(c3cc(CN)ccc3F)CC2)c(C)c1Br`, for which the result in [1], in [2], in [3], in test [4], in test [5] and in test [6] was inactive. Further, the outcome was “inactive” in [7]; “inactive” in test [8]; “inactive” with TIMP1, TIMP1 (gene 7076); “inactive” in test [9]; “inactive” in test [10]; “inactive” in test [11]. Besides, the call in test [12], in [13], in test [14] and in [15] was inactive. Further, the values for the AC50 in test [16] and in [17] were 43.2 µM (active) and 80.1 µM (active), respectively.
As to `O=[N+]([O-])c1ccc(O)cc1`, the result in test [1], in test [2], in test [3], in test [4], in [5] and in [6] was inactive. The outcome in test [7] is “inactive”; in test [8] it was “inactive”; with TIMP1, TIMP1 (gene 7076), “inactive”; in test [9] it was “inactive”; in test [10], “inactive”; in test [11], “inactive”. Moreover, the call in test [12], in [13], in [14], in test [15], in test [18] and in test [16] was inactive. Further, the result in test [17] was inactive.
Consider `CCCCOCCO`, for which the call in test [1], in test [2], in test [3], in [4], in test [5] and in test [6] was inactive. Besides, the outcome in test [7] was “inactive”; in [8], “inactive”; with TIMP1, TIMP1 (gene 7076), “inactive”; in [9] it was “inactive”; in [10], “inactive”; in test [11], “inactive”. Also, the molecule was classed as inactive in test [12], in test [13], in test [14], in test [15], in [18] and in test [17].
With `CN1CCN(c2ccccc2/C=C2\SCCN(c3ccc(Cl)c(Cl)c3)C2=O)CC1`, the outcome is “inactive” in test [1]; “inactive” in [3]; “inactive” in [4]; “inactive” in [5]; “inactive” with TIMP1, TIMP1 (gene 7076); “inactive” in [10]. For the same molecule, the call in [11], in test [13], in [14], in test [16] and in test [17] was inactive. The AC50 is 81.3 µM (active) in [2]; 93.2 µM (active) in test [6]; 96.2 µM (active) in test [7]; 93.4 µM (active) in test [8]; 95.5 µM (active) in test [9]; 50 µM (active) in test [12]. In addition, in test [15], the AC50 is 69.7 µM (active).
With `NC(=O)N1C(=O)C(C(=O)c2cc(Cl)cs2)c2cc(F)c(Cl)cc21` (stereo unspecified), the AC50 in test [1] was 27.8 µM (active); in test [2] it was 13.3 µM (active); in [3] it was 26.2 µM (active); in [5] it was 19.3 µM (active); in test [6], 34.2 µM (active); in test [7], 89.3 µM (active). For the same molecule, the concentration at half-maximal activity (AC50) with TIMP1, TIMP1 (gene 7076) was 85.2 µM (active); in test [9], 40.2 µM (active); in [10] it was 17.7 µM (active); in test [11], 94.4 µM (active); in test [12] it was 38.7 µM (active); in test [13] it was 57 µM (active). Besides, the results for the AC50 in [14] and in [15] were 12.9 µM (active) and 15.8 µM (active), respectively. Moreover, the call in test [4], in [8], in test [16] and in test [17] was inactive.
